# Measurements taken from PubChem BioAssay (Tox21).
# Several values for one entry are separate records, joined by “and”; a condition that tells them apart may be missing. Equal values may be shown once. Results filed as inconclusive are left out. A call without a number means that no potency is given here. A structure can be active in one record and inactive in another. Activity calls are given as the source filed them. Unless noted, the call rests on the fitted dose curve.
# Assays:
# [1] = qHTS assay to identify small molecule agonists of the sonic hedgehog signaling (Shh) pathway (AID 1259368); further: nearly all actives have a fitted effect of over 15% in size; further: potency means the concentration at half of the fitted maximal effect; on activity change: series mostly up to about 92 µM
# Outline: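 NIH/3T3-derived 3T3Gli1-Luc cells carrying a stably integrated Gli1 response element–firefly luciferase reporter were plated, left 4 hr at 37 C, then given compounds in DMSO for 24 hr. Luminescence was read 30 min after adding luciferase reagent.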
# [2] = qHTS assay to identify small molecule antagonists of the sonic hedgehog signaling (Shh) pathway (AID 1259369); further: nearly all actives have a fitted effect of over 45% in size; further: potency means the concentration at half of the fitted maximal effect
# Outline: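 NIH/3T3-derived 3T3Gli1-Luc cells with stably integrated Gli1-Luc reporter were preincubated 4hr at 37 C, then given compounds in DMSO plus Shh conditioned medium and incubated 24hr. Firefly luciferase luminescence read after 30min reagent at room temperature.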
# [3] = target: Estrogen receptor beta (Homo sapiens) (UniProt Q92731); experiment: qHTS assay to identify small molecule agonists of the estrogen receptor beta (ER-beta) signaling pathway (AID 1259377; active means well fitted activation curve with a large enough effect in the signal ratio in the repeat runs, not every such curve was filed as active; the % refers to the signal ratio)
# Outline: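 In HEK293T cells bearing a UAS-beta-lactamase reporter under ER-beta control, DMSO-delivered compounds were incubated for 16 hr at 37C. Activity was detected as fluorescence 2 hours after LiveBLAzer B/G FRET substrate addition.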
# [4] = qHTS assay to identify small molecule agonists of the androgen receptor (AR) signaling pathway in the presence of an antagonist - cell viability counter screen (AID 1259379; active means well fitted curve in the direction sought with a large enough effect in the repeat runs; an effect the other way counts as inactive or inconclusive; further: nearly all actives have a fitted effect of over 25% in size; further: potency means the concentration at half of the fitted maximal effect; on activity change, negative = cytotoxicity: series mostly up to about 92 µM)
# Outline: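 MDA-kb2 human breast carcinoma cells (stable MMTV-luciferase, AR/GR responsive) were seeded 3,000 cells/well, pre-incubated 5 hr at 37C without CO2, then given 3.0uM nilutamide and compounds at 15 concentrations for 16 hr. Viability was read by CellTiter-Fluor fluorescence.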
# [5] = qHTS assay to identify small molecule agonists of the estrogen receptor beta (ER-beta) signaling pathway - cell viability counter screen (AID 1259380; active means well fitted curve in the direction sought with a large enough effect in the repeat runs; an effect the other way counts as inactive or inconclusive; further: nearly all actives have a fitted effect of over 30% in size; further: potency means the concentration at half of the fitted maximal effect)
# Outline: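 ER-beta-UAS-bla HEK293T cells in medium with 2% charcoal-stripped FBS were preincubated 6 hr at 37C, dosed with compound in DMSO for 16 hr, then after the bla read, CellTiter-Glo was added for 30 min at room temperature; luminescence recorded.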
# [6] = target: Androgen receptor (Homo sapiens) (UniProt P10275); experiment: qHTS assay to identify small molecule agonists of the androgen receptor (AR) signaling pathway in the presence of an antagonist (AID 1259381); further: nearly all actives have a fitted effect of over 15% in size
# Outline: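 MDA-kb2 human breast carcinoma cells carrying an MMTV-luciferase reporter (AR- and GR-responsive) were treated with compounds at 15 concentrations plus 3.0uM final nilutamide for 16hr at 37C without CO2; luminescence was read after ONE-Glo addition.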
# [7] = qHTS assay to identify small molecule antagonists of the estrogen receptor beta (ER-beta) signaling pathway - cell viability counter screen (AID 1259382; active means well fitted curve in the direction sought with a large enough effect in the repeat runs; an effect the other way counts as inactive or inconclusive; further: nearly all actives have a fitted effect of over 55% in size; further: potency means the concentration at half of the fitted maximal effect; on activity change, negative = cytotoxicity: series mostly up to about 92 µM)
# Outline: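 ER-beta-UAS-bla HEK293T cells (2,000/well, 2% charcoal-stripped FBS) were pre-incubated 6 hr at 37C, then given compound plus 1nM final 17-beta-estradiol for 16 hr. Viability was read in the same wells by CellTiter-Glo luminescence after 30 min at room temperature.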
# [8] = target: Estrogen receptor (Homo sapiens) (UniProt P03372); experiment: qHTS assay to identify small molecule agonists of the estrogen receptor alpha (ER-alpha) signaling pathway in the presence of an antagonist (AID 1259383); further: nearly all actives have a fitted effect of over 15% in size; further: potency means the concentration at half of the fitted maximal effect; on activation: top concentration of the series differs between compounds
# Outline: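 VM7Luc4E2 cells (endogenous full-length ER-alpha, 4×ERE-luciferase) were precultured 5 days in phenol red-free medium with 10% charcoal-stripped FBS, given 10.0nM ICI-182,780 (final), then treated with compounds at 15 concentrations for 22hr at 37C; luminescence read with ONE-Glo.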
# [9] = qHTS assay to identify small molecule agonists or antagonists of the thyroid stimulating hormone receptor (TSHR) signaling pathway - wild type cell line counter screen (AID 1259384)
# Outline: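 Wild-type HEK293 cells were plated 18 h at 37 C/5% CO2, pin-dosed with compound plus Ro20-1724 medium, held 30 min at room temperature, then given cAMP-d2 and anti-cAMP-cryptate; fluorescence was read after 1 h. Fifteen concentrations, triplicate.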
# [10] = qHTS assay to identify small molecule agonists of the estrogen receptor alpha (ER-alpha) signaling pathway in the presence of an antagonist - cell viability counter screen (AID 1259386; active means well fitted curve in the direction sought with a large enough effect in the repeat runs; an effect the other way counts as inactive or inconclusive;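 further: cells exposed to compounds for 22 h at 37 °C before the viability read; nearly all actives have a fitted effect of over 30% in size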; further: potency means the concentration at half of the fitted maximal effect; on activity change, negative = cytotoxicity: series mostly up to about 92 µM)
# Outline: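 VM7Luc4E2 cells (endogenous full-length ER-alpha, 4×ERE-luciferase) were held 5 days in phenol red-free medium with 10% charcoal-stripped FBS, plated, then given 10.0nM ICI-182,780 and compounds at 15 concentrations for 22hr at 37C; viability read by CellTiter-Fluor fluorescence.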
# [11] = target: Progesterone receptor (Homo sapiens) (UniProt P06401); experiment: qHTS assay to identify small molecule agonists of the progesterone receptor (PR) signaling pathway (AID 1346784); further: nearly all actives have a fitted effect of over 30% in size
# Outline: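 Using charcoal-stripped serum (2%) to limit endogenous steroids, PR-UAS-bla HEK 293T cells received compounds for 16 hr at 37C after 6 hr plating; beta-lactamase FRET fluorescence was recorded following 2 hr substrate loading at room temperature.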
# [12] = qHTS assay to identify small molecule agonists of the progesterone receptor (PR) signaling pathway - cell viability counter screen (AID 1346799); further: nearly all actives have a fitted effect of over 45% in size
# Outline: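 Cytotoxicity in PR-bla HEK293T cells: 16 h compound, 37C; CellTiter-Glo added post-FRET read; luminescence after 30 min RT.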
# [13] = qHTS assay to identify small molecule antagonists of the TGF-beta/Smad signaling pathway - cell viability counter screen (AID 1346824; active means well fitted curve in the direction sought with a large enough effect in the repeat runs; an effect the other way counts as inactive or inconclusive; further: nearly all actives have a fitted effect of over 50% in size)
# Outline: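 SBE-bla HEK 293T cells were plated overnight at 37 C, then given compounds in DMSO plus TGF-beta1 (added as 0.25 ng/mL solution) for 5 hr. After the bla read, CellTiter-Glo was added to the same wells and luminescence read after 30 min at room temperature.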
# [14] = qHTS assay to identify small molecule agonists of the TGF-beta/Smad signaling pathway - cell viability counter screen (AID 1346829; active means well fitted curve in the direction sought with a large enough effect in the repeat runs; an effect the other way counts as inactive or inconclusive; further: top concentration of the series differs between compounds; nearly all actives have a fitted effect of over 45% in size)
# Outline: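 SBE-bla HEK 293T cells plated overnight, compound exposure 5 hr at 37 C. Viability read in the same wells by CellTiter-Glo luminescence after 30 min at room temperature, following the beta-lactamase read.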
# [15] = qHTS assay to identify small molecule agonists of the TGF-beta/Smad signaling pathway (AID 1346859; active means well fitted activation curve with a large enough effect in the signal ratio in the repeat runs, not every such curve was filed as active; the % refers to the signal ratio; further: series mostly up to about 77 µM)
# Outline: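 Stable Smad binding element-beta-lactamase HEK 293T cells; 5 hr compound exposure at 37 C under 5% CO2; 2 hr room-temperature substrate step; fluorescence excited at 405 nm, collected at 460 nm and 530 nm.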
# [16] = target: Thyrotropin-releasing hormone receptor (Homo sapiens) (UniProt P34981); experiment: qHTS assay to identify small molecule antagonists of the thyrotropin-releasing hormone receptor (TRHR) signaling pathway (AID 1346877; active means well fitted inhibition curve with a large enough effect in the repeat runs, not every such curve was filed as active; further: series mostly up to about 51 µM)
# Outline: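 TRHR-expressing HEK293 cells were seeded, cultured 18 h at 37 °C, then loaded with calcium dye for 2 h. Compounds were pre-incubated 5 min at room temperature before 1 nM TRH (final) was added, and kinetic fluorescence was recorded for 3 min.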
# [17] = target: Progesterone receptor (Homo sapiens) (UniProt P06401); experiment: qHTS assay to identify small molecule antagonists of the progesterone receptor (PR) signaling pathway (AID 1346795; active means well fitted inhibition curve with a large enough effect in the signal ratio in the repeat runs, not every such curve was filed as active; the % refers to the signal ratio; further: potency means the concentration at half of the fitted maximal effect)
# Outline: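 Inhibition of R5020-induced (1 nM final) beta-lactamase reporter signal in PR-UAS-bla HEK293T cells was scored by FRET fluorescence after overnight (16 hr) compound treatment.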
# [18] = target: Thyrotropin receptor (Homo sapiens) (UniProt P16473); experiment: qHTS assay to identify small molecule antagonists of the thyroid stimulating hormone receptor (TSHR) signaling pathway (AID 1259385); further: nearly all actives have a fitted effect of over 20% in size
# Outline: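 TSHR-HEK293 cells were plated and held 18 h at 37C/5% CO2, then given compound plus Ro20-1724 and stimulated with TSH at 1.5 ng/mL final. After 30 min at room temperature, cAMP was detected with cAMP-d2/anti-cAMP-cryptate (1 h) by fluorescence.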
# [19] = qHTS assay to identify small molecule antagonists of the progesterone receptor (PR) signaling pathway - cell viability counter screen (AID 1346798; active means well fitted curve in the direction sought with a large enough effect in the repeat runs; an effect the other way counts as inactive or inconclusive; further: series mostly up to about 92 µM; nearly all actives have a fitted effect of over 50% in size)
# Outline: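 ATP content as viability readout: CellTiter-Glo luminescence, 30 min room temperature, in PR-UAS-bla HEK293T cells after 16 hr compound/R5020 treatment at 37C and 5% CO2.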
# [20] = target: Estrogen receptor beta (Homo sapiens) (UniProt Q92731); experiment: qHTS assay to identify small molecule antagonists of the estrogen receptor beta (ER-beta) signaling pathway (AID 1259378; active means well fitted inhibition curve with a large enough effect in the signal ratio in the repeat runs, not every such curve was filed as active; the % refers to the signal ratio)
# Outline: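 ER-beta-UAS-bla HEK293T (GripTite) cells in 2% charcoal-stripped FBS medium were preincubated 6 hr at 37C, dosed with compound, then stimulated with 1 nM E2 (final) for 16 hr; beta-lactamase reporter read by B/G FRET fluorescence after 2 hr substrate loading.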
# Chain of Thyrotropin receptor (Homo sapiens) (P16473 whole entry, looked up): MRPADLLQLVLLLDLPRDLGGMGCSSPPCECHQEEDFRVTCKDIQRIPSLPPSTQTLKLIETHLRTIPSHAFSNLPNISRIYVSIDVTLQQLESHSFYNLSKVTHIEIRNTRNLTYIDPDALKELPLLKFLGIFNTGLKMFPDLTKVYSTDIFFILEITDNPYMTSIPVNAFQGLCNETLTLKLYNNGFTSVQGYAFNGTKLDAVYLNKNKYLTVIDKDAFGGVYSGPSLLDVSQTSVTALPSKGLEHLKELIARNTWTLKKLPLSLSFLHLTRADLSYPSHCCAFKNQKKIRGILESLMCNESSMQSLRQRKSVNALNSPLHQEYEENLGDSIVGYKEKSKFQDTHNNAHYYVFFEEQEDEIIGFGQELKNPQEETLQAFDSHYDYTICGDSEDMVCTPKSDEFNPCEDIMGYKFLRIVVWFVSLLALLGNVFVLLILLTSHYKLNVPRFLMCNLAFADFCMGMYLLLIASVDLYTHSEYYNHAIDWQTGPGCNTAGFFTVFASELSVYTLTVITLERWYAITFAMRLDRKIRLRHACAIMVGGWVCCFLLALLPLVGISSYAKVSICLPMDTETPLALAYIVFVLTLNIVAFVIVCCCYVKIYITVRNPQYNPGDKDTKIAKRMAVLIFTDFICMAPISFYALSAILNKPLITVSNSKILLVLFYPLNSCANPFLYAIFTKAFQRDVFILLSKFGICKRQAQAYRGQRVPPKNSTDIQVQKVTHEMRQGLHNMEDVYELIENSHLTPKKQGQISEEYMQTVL
# Chain of Progesterone receptor (Homo sapiens) (P06401 whole entry, looked up): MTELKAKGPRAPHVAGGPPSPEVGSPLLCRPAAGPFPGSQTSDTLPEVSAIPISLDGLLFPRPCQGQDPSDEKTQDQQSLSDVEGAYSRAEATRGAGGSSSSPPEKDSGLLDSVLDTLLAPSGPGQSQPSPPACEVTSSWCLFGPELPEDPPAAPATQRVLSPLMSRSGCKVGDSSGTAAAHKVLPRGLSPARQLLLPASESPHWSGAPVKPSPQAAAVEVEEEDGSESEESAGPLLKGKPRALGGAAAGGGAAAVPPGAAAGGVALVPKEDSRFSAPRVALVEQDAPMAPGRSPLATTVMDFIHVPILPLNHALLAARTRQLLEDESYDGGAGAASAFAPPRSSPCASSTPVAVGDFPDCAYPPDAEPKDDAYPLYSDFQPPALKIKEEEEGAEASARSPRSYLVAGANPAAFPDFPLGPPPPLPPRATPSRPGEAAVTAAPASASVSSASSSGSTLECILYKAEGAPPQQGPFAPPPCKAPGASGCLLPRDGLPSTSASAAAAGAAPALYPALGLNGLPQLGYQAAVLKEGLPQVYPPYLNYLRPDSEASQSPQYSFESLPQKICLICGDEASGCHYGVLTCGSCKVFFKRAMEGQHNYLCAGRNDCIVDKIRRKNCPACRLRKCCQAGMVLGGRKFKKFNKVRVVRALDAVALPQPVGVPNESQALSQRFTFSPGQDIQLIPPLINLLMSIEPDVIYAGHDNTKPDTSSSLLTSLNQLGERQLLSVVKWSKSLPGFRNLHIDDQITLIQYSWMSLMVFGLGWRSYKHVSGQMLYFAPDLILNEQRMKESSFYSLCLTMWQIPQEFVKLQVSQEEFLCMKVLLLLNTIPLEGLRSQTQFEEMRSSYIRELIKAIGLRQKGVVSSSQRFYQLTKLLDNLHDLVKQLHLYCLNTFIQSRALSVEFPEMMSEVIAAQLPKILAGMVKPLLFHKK
# Chain of Estrogen receptor (Homo sapiens) (P03372 whole entry, looked up): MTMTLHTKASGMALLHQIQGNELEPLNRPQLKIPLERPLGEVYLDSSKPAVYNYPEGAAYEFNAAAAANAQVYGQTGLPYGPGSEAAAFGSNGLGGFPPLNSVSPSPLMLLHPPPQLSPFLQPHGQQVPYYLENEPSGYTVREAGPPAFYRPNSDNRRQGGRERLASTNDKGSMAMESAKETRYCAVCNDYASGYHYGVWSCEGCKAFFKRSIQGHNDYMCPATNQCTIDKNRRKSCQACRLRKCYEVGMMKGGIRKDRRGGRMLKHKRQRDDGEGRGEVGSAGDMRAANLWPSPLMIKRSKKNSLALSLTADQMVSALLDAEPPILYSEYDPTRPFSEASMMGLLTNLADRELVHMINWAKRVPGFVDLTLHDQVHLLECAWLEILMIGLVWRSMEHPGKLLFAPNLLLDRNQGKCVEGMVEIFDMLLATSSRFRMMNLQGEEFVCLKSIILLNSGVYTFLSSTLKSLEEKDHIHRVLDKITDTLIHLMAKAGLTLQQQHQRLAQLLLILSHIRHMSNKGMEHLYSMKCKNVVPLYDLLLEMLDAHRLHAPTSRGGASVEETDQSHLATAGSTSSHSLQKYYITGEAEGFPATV
# Chain of Thyrotropin-releasing hormone receptor (Homo sapiens) (P34981 whole entry, looked up): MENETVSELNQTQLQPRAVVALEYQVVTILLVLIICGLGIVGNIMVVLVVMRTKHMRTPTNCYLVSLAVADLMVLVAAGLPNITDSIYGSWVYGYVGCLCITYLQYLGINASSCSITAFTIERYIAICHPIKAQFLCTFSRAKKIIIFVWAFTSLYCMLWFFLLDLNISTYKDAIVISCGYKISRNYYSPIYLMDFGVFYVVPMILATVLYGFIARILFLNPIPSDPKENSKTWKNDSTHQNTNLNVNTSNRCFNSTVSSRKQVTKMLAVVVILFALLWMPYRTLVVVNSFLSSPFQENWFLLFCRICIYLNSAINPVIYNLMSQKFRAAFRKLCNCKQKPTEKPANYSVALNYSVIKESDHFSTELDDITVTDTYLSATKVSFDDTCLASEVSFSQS
# Chain of Estrogen receptor beta (Homo sapiens) (Q92731 whole entry, looked up): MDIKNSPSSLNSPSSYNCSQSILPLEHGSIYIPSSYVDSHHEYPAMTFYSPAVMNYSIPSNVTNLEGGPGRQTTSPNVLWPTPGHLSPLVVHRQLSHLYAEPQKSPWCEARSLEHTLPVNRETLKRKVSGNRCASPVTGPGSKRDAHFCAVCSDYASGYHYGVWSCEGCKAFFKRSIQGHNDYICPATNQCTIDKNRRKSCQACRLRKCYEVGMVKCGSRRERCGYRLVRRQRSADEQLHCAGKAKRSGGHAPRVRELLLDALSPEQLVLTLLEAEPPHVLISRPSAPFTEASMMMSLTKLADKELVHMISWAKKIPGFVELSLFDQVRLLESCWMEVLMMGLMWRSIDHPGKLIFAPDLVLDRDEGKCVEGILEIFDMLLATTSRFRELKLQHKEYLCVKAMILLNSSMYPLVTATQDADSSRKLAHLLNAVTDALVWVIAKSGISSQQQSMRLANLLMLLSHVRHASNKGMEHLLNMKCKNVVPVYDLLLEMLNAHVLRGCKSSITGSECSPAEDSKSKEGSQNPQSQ
# Chain of Androgen receptor (Homo sapiens) (P10275 whole entry, looked up): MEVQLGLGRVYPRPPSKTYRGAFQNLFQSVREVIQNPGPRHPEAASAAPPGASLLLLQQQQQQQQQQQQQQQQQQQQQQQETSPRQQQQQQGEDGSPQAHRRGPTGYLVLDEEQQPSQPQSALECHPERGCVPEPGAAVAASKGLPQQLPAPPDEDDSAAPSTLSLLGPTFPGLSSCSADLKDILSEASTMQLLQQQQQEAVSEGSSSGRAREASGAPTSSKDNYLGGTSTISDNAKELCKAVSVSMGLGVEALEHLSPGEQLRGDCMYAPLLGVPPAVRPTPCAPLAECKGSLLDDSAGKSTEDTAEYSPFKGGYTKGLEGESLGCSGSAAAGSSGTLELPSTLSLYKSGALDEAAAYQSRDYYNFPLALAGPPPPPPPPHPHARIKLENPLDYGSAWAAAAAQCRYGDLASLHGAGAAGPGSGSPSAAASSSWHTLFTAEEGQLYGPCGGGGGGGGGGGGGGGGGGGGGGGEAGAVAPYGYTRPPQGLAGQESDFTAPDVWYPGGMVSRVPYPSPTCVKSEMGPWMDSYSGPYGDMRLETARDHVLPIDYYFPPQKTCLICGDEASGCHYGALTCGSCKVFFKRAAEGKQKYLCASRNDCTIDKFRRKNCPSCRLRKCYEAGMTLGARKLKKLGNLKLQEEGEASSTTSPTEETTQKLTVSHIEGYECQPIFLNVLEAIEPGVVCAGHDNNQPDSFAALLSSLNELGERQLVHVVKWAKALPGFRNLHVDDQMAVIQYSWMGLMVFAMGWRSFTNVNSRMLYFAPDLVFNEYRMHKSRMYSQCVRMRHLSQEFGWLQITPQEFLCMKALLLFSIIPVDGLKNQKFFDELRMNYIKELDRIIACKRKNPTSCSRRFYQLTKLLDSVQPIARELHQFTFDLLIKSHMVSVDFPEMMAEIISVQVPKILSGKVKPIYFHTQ
smiles,measurement,setting,value
CSc1ccc(Oc2ccc(S(N)(=O)=O)cc2CN(C)C)cc1C,Potency,[1],inactive
same,Potency,[2],5.45 µM (active)
same,Potency,[3],inactive
same,Potency,[4],inactive
same,Potency,[5],38.6 µM (active)
same,Potency,[6],inactive
same,Potency,[7],27.3 µM (active)
same,Potency,[8],inactive
same,outcome,[9],inactive
same,Potency,[10],inactive
same,Potency,[11],inactive
same,Potency,[12],inactive
same,outcome,[13],inactive
same,outcome,[14],inactive
same,outcome,[15],inactive
same,outcome,[16],inactive
CN(C)C(=O)Nc1ccc(Oc2ccc(Cl)cc2)cc1,Potency,[1],inactive
same,Potency,[2],inactive
same,Potency,[3],inactive
same,Potency,[4],54.5 µM (active)
same,Potency,[5],inactive
same,outcome,[9],inactive
same,Potency,[11],inactive
same,Potency,[17],34.4 µM (active)
same,outcome,[13],inactive
same,outcome,[14],inactive
same,outcome,[15],inactive
same,outcome,[16],inactive
Cc1oncc1C(=O)Nc1ccc(C(F)(F)F)cc1,Potency,[1],15.4 µM (active) and 9.44 µM (active)
same,Potency,[2],27.3 µM (active) and inactive
same,Potency,[3],inactive
same,Potency,[4],inactive
same,Potency,[5],inactive
same,Potency,[7],inactive
same,Potency,[8],3.06 µM (active) and inactive
same,outcome,[9],inactive
same,Potency,[18],inactive
same,Potency,[10],inactive
same,Potency,[11],inactive
same,Potency,[17],61.1 µM (active)
same,Potency,[19],inactive
same,Potency,[12],inactive
same,outcome,[13],inactive
same,outcome,[14],inactive
same,outcome,[15],inactive
O=C(Nc1ccccc1)Nc1ccccc1,Potency,[1],inactive
same,Potency,[2],inactive
same,Potency,[3],inactive
same,Potency,[20],inactive
same,Potency,[4],inactive
same,Potency,[7],inactive
same,Potency,[8],inactive
same,Potency,[10],inactive
same,Potency,[11],inactive
same,Potency,[19],inactive
same,Potency,[12],inactive
same,outcome,[13],inactive
same,outcome,[14],inactive
same,outcome,[15],inactive
same,outcome,[16],inactive
NC(=O)N(O)[C@@H]1COc2cc(OCc3ccccc3)ccc21,Potency,[1],inactive
same,Potency,[2],inactive
same,Potency,[3],inactive
same,Potency,[4],inactive
same,Potency,[5],inactive
same,Potency,[7],inactive
same,Potency,[8],inactive
same,outcome,[9],inactive
same,Potency,[18],inactive
same,Potency,[10],inactive
same,Potency,[17],13.7 µM (active)
same,outcome,[13],inactive
same,outcome,[14],inactive
same,outcome,[15],inactive
CC1CN(c2cc3c(cc2F)c(=O)c(C(=O)O)cn3-c2ccc(F)cc2F)CCN1 (stereo unspecified),activity change,[1],"0.373% [at 8.39 µM, stronger effect = higher value] (inactive)"
same,"activity change, negative = inhibition",[2],30.3% [at 8.39 µM] (inactive)
same,activation,[3],-1.89% [at 8.39 µM] (inactive)
same,"activity, negative = inhibition",[20],1.81% [at 8.39 µM] (inactive)
same,"activity change, negative = cytotoxicity",[4],0.826% [at 8.39 µM] (inactive)
same,"activity change, negative = cytotoxicity",[7],1.64% [at 8.39 µM] (inactive)
same,activation,[8],0.293% [at 8.39 µM] (inactive)
same,cAMP activity change,[9],-5.92% [at 8.39 µM] (inactive)
same,"activity change, negative = inhibition",[18],-6.71% [at 8.39 µM] (inactive)
same,"activity change, negative = cytotoxicity",[10],-5.19% [at 8.39 µM] (inactive)
same,activation,[11],-0.275% [at 8.39 µM] (inactive)
same,"activity change, negative = inhibition",[17],4.51% [at 8.39 µM] (inactive)
same,"activity change, negative = cytotoxicity",[19],0.324% [at 8.39 µM] (inactive)
same,"activity change, negative = cytotoxicity",[12],-0.292% [at 8.39 µM] (inactive)
same,"viability change, negative = cytotoxic",[13],-5.24% [at 6.97 µM] (inactive)
same,"activity change, negative = cytotoxicity",[14],5.65% [at 6.97 µM] (inactive)
same,activation,[15],-2.82% [at 6.97 µM] (inactive)
same,"activity, negative = inhibition",[16],2.02% [at 4.65 µM] (inactive)
CO[C@H]1C=CO[C@@]2(C)Oc3c(C)c(O)c4c(O)c(c5c(c4c3C2=O)=NC2(CCN(CC(C)C)CC2)N=5)NC(=O)/C(C)=C\C=C/[C@H](C)[C@H](O)[C@@H](C)[C@@H](O)[C@@H](C)[C@H](OC(C)=O)[C@@H]1C,Potency,[1],inactive
same,Potency,[2],23.8 µM (active)
same,Potency,[3],inactive
same,Potency,[4],47.5 µM (active)
same,Potency,[5],inactive
same,Potency,[6],inactive
same,Potency,[7],inactive
same,Potency,[8],inactive
same,outcome,[9],inactive
same,Potency,[10],26.7 µM (active)
same,Potency,[17],inactive
same,outcome,[13],inactive
same,outcome,[14],inactive
same,outcome,[16],inactive
